A selection: hits, their analogues and other compounds. The true share with any hit is near 17%.
TDP1 cell noCPT = qHTS for Inhibitors of human tyrosyl-DNA phosphodiesterase 1 (TDP1): qHTS in cells in absence of CPT; DT40 Tdp1-/- hTDP1 cells, no CPT, ATP luminescence, 48 h; Potency, µM (series often up to 46.2 µM), inactives show at the highest dose activity change, negative = growth inhibition, most hits filed as inhibitors; 420,000 compounds, 15% hits; AID 686978, 2013; note: % is set by controls: 0 for no effect and ±100 for the full control effect; nearly all actives have a fitted effect of over 55% in size
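Cells were dispensed at 400 per well, compounds added by pin tool, plates incubated ≥48 hr at 37 °C, then CellTiter-Glo added for 30 min at room temperature before luminescence reading. Line: DT40 Tdp1-/- complemented with hTDP1; camptothecin omitted.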
DT40 TDP1 CPT = growth inhibition of DT40 Tdp1-/-;hTDP1 cells with camptothecin (screen for TDP1 inhibitors) | 420,000 compounds, 12% hits | chicken DT40 Tdp1-/-;hTDP1 cells + 20 nM CPT, ATP luminescence, 48 h | Potency, µM (highest dose often 46.2 µM), for inactives: at the highest dose activity change, negative = growth inhibition, most hits filed as inhibitors; note: % is set by controls: 0 for no effect and ±100 for the full control effect; nearly all actives have a fitted effect of over 55% in size
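Chicken DT40 Tdp1-/- cells stably complemented with human TDP1 were seeded at 400 cells/well in medium containing 20 nM camptothecin, exposed to pin-transferred compounds, and grown at 37 °C for at least 48 hr. Viability was read as ATP luminescence.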
HepG2 viability = counter-screen for TGF-b inhibitors: cytotoxicity in HepG2 cells; HepG2 CAGA-GFP viability, ATP luminescence, 18 h; AID 588856; Potency, µM (series often up to 46.1 µM), for the others: at the top dose activity change, negative = cytotoxicity, usual class: cytotoxic; 410,000 compounds, 0.76% hits
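CellTiter-Glo luminescence gave cytotoxicity after 18 hours at 37 degrees C. The cells were HepG2 CAGA-GFP in 1% FBS DMEM, stimulated with 500 pg/mL TGF-beta after compound addition. %Activity was normalised to no-cell wells (complete cell-killing) and DMSO (no toxicity), and curves were fitted and classified.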
HT1080 IDH1KD tx = kills HT-1080 cells with IDH1 knockdown | 360,000 compounds, 2% hits | HT-1080 IDH1 knockdown viability, ATP luminescence, 48 h | Potency, µM (doses to about 46.1 µM), without a hit: top-dose activity, negative = toxicity, actives largely listed as cytotoxic | AID 686971;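 note: 0% = DMSO wells and -100% = cell-free medium wells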
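Viability of IDH1-knockdown HT-1080 fibrosarcoma cells was assessed by CellTiter-Glo after 48 h at 37 °C with titrated compound; concentration-effect curves were classified by fit quality and response size.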
TGFb inhibitor = blocks TGF-b signaling. HepG2 CAGA-GFP TGF-b/SMAD3 reporter, GFP fluorescence, 18 h; TGF-beta stimulated, 500 pg/mL final. Potency, µM (highest dose often 46.1 µM), for the others: top-dose activity, negative = inhibition, most hits filed as inhibitors. 410,000 compounds, 1.2% hits. AID 588855; note: % is set by controls: 0 for no effect and ±100 for the full control effect; nearly all actives have a fitted effect of over 65% in size
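Read-out: total well GFP (ex488/em500-530) summed from mean per-cell fluorescence. Cells: HEPG2 CAGA-GFP, 1% FBS DMEM, 18 h at 37 degrees C with 500 pg/mL final TGF-beta. Unstimulated wells served as the full-inhibition control; stimulated DMSO wells = 0%.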
HT1080NT lethal = kills 2HG-producing HT-1080-NT fibrosarcoma cells; HT-1080-NT fibrosarcoma viability, CellTiter-Glo ATP luminescence, 48 h; Potency, µM (titrated, usually from 46.1 µM), for inactives: top-dose activity, negative = less viability, hits mostly cytotoxic; 360,000 compounds, 1.6% hits;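 note: NT is the 2HG producing partner of a matched IDH1 knockdown line; 0% = DMSO-treated cells and -100% = media-only wells without cells; nearly all actives have a fitted effect of over 55% in size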
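HT-1080-NT; 750 cells/well; 5% FBS RPMI; 48 h compound, 37 degrees C; CellTiter-Glo luminescence; curve fitting and curve-class assignment.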
Active calls of the source: *; ? = inconclusive; · = no result given; ! = a repeat was not active; [ ] = remark or other dose. Calls come from the whole dose curve; as a rule, active = well fitted curve in the direction sought with a large enough effect; inconclusive = small, poorly fitted or top-dose-only effect, or another doubt; inactive = no such curve, though single readings can be large; an effect the other way counts as inactive or inconclusive. Potency is the fitted concentration of half-maximal effect.

SMILES	TDP1 cell noCPT	DT40 TDP1 CPT	HepG2 viability	HT1080 IDH1KD tx	TGFb inhibitor	HT1080NT lethal
COc1ccccc1NC(=O)NCCN1CCNC1=O	-3%	12%	6%	12%	27%	15%
Cc1noc(C)c1CSc1ccccc1C(=O)N1CCN(c2ccccc2)CC1	?	?	-21%	-15%	-3%	13%
CCCCN(c1ccccc1)S(=O)(=O)c1cccc2cccnc12	15µM*	?	-15%	0%	-21%	9%
O=C1c2ccccc2CCCC12N=NCC2c1cccc2ccccc12 (stereo not drawn)	?	?	-28%	?	-4%	-28%
Cc1cccn2cc(-c3ccc(S(=O)(=O)N4CCOCC4)cc3)nc12	16µM*	?	3%	-19%	-5%	?
Cc1cc(C)c(-n2c(SCc3nc4ccccc4s3)n[nH]c2=O)c(C)c1	29µM*	?	-20%	-21%	?	-28%
Cn1ncc(Br)c1NC(=O)c1cc(Cl)cc(Cl)c1	-24%	-3%	-1%	-11%	-14%	-2%
Cc1ccc2nccc(/C=C/c3ccc(N(C)C)cc3)c2c1	14µM*	11µM*	-24%	·	1%	·
CCOc1ncccc1C(=O)N1CCN(S(=O)(=O)c2cccs2)CC1	-14%	-7%	0%	2%	0%	4%
Clc1ccc2c(c1)C(N1CCNCC1)Cc1ccccc1S2 (stereo not drawn)	23µM*	?	14µM*	18µM*	?	?
COc1ccc2nc(NC(=O)CCn3cccc3)sc2c1	6%	-23%	7%	?	4%	-23%
Cc1ncc2c(c1CNC(=O)c1ccc3c(c1)OCO3)CCN(C(=O)c1cc3ccccc3n1C)C2	-17%	-8%[9.04 µM]	·	·	·	·
COc1ccc(-n2c(/C=C/c3cccc4ccccc34)nc3ccccc3c2=O)cc1Cl	21µM*	21µM*	-27%	·	-14%	·
CCC(=O)N1CCc2cc(Br)cc(S(=O)(=O)NCCc3ccccc3Cl)c21	21µM*	16µM*	-28%	·	?	·
CCOc1ccc(-c2cn(-c3cccc(SC)c3)c(=O)[nH]2)cc1	?	?	-12%	-22%	1%	-3%
Cc1ccc(C)c(NC(=O)CSc2nc3ccccc3nc2N2CCOCC2)c1	-25%	-15%	-5%	7%	-3%	12%
COc1ccc2nc(NC(=O)C3CCN(S(=O)(=O)c4cccs4)CC3)sc2c1	29µM*	23µM*	-25%	-28%	?	?
CC(=O)N1CCc2cc(CNS(=O)(=O)c3ccc(Br)s3)ccc21	21µM*	?	0%	·	-1%	·
CCOc1cccc(/C=N/Nc2nc(N3CCCC3)nc(N3CCCC3)n2)c1O	13µM*	16µM*	16%	2%	7%	24%
Cc1ccccc1NC(=S)N(Cc1ccccn1)Cc1ccccc1Cl	?	?	-24%	0%	?	-2%
O=S(=O)(c1ccc(-c2cc(C(F)(F)F)on2)s1)N1CCN(c2cccc(Cl)c2)CC1	-4%	-4%	-4%	·	5%	·
C(=Nc1ccc(/C=C/c2ccnc3ccccc23)cc1)c1cccs1	13µM*	?	-22%	·	-2%	·
CC(C)OC(=O)c1ccc(NCc2cc(O)ccc2O)cc1	2.3µM*	1.2µM*	2%	18µM*	?	21µM*
CCOC(=O)C1CCN(C(=O)c2ccc(S(=O)(=O)Nc3ccccc3OC)cc2)CC1	?	9.2µM*	5%	0%	1%	-6%[9.24 µM]
O=C(Cc1ccccc1)N/N=C/c1ccccn1	-15%	-12%	-54%	?	10%	-3%
SMILES	TDP1 cell noCPT	DT40 TDP1 CPT	HepG2 viability	HT1080 IDH1KD tx	TGFb inhibitor	HT1080NT lethal
COc1cccc(Oc2cnc(N)nc2-c2ccc(OC)cc2O)c1	2.3µM*	2.9µM*	1%	-75%	-7%	?
Cc1ccccc1-c1nnc(SCC(=O)N2CCCc3ccccc32)o1	?	?	-22%	·	?	·
O=C(NCc1ccco1)C1CCN(c2ccc(S(=O)(=O)N3CCOCC3)cc2[N+](=O)[O-])CC1	23µM*	?	-17%	-17%	1%	-2%
Cc1ccc(Cn2c(C)nc3ccc([N+](=O)[O-])cc3c2=O)cc1	21µM*	18µM*	-10%	0%	-14%	-2%
Oc1ccc2ccccc2c1/C=N/c1nc2c(s1)CCCC2	29µM*	?	0%	23µM*	?	?
COc1ccc(N2CCN(CC(=O)N3CCC(C)CC3)CC2)cc1	-1%	-23%	1%	3%	0%	0%
Cn1c(SCc2ccccc2)nnc1C1CCCN(Cc2cccc3ncccc23)C1 (stereo not drawn)	-27%	?	·	·	·	·
COc1ccccc1NCC(=O)N/N=C/c1c(O)ccc2ccccc12	2.9µM*	5.8µM*	-48%	10µM*	-1%	15µM*
COc1cc(C(=O)N/N=C/c2ccc3c(c2)c2ccccc2n3C)ccc1O	15µM*	?	-29%	?	7%	?
Cc1cccc(-c2nnc(C3CCN(S(=O)(=O)c4cccc(Cl)c4)CC3)o2)c1	2.9µM*	3.7µM*	-38%	·	?	·
CCc1nc(-c2ccc(C)c(S(=O)(=O)N3CCN(c4ccc(C(C)=O)cc4)CC3)c2)no1	7.3µM*	13µM*	-21%	·	?	·
Cc1cc(C)c2nc(C)cc(Nc3cccc(C(=O)O)c3)c2c1	0%	-10%	-1%	·	-6%	·
CC(C)Oc1ccc2ccccc2c1CNC[C@H]1O[C@@H](n2cnc(C(N)=O)n2)[C@H](O)[C@@H]1O	-13%	29%	2%	3%	9%	-3%
Clc1cccc(-c2nnc(-c3ccccc3)o2)c1	23µM*	16µM*	-15%	-10%	-31%	-14%
CCOc1cc(Br)cc(/C=N/NC(=O)c2cccnc2)c1O	0.37µM*	0.46µM*	-27%	?	?	?
COc1ccc(-n2c(COc3cccc4ccccc34)nnc2SCC(=O)NCc2ccco2)cc1	?	?	-29%	-3%	?	-16%
Cc1ccc(NC(=O)CSC2=NN3CCCC(=O)N=C3S2)c(C)c1	?	?	-3%	-4%	?	4%

High-throughput results as filed in PubChem BioAssay.
